The panel holds about 83,000 compounds, 20% with a hit somewhere; the sample as a whole holds those more often.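 Assay: single dose, 48 h. Readout: percent growth (0 = no net growth; negative = cell death). Active: <10.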 Unmarked numbers belong to inactive results. Calls of active or inactive are those of the source.
Experiments:
Assay in all cases: NCI-60 one-dose screen, 48 h (100 = growth as untreated, 0 = no growth, -100 = all killed)
Conditions in all cases: 10 µM unless noted
[1] = tested on: HCT-15 colon
[2] = tested on: HT29 colon
[3] = tested on: SNB-75 CNS
[4] = tested on: SNB-19 CNS
[5] = tested on: U251 CNS
[6] = tested on: PC-3 prostate
[7] = tested on: SK-MEL-5 melanoma
[8] = tested on: UACC-62 melanoma
[9] = tested on: LOX IMVI melanoma
[10] = tested on: SK-MEL-28 melanoma

Structure (SMILES)	growth [1]	growth [2]	growth [3]	growth [4]	growth [5]	growth [6]	growth [7]	growth [8]	growth [9]	growth [10]
C/C(=N/N)c1nnn(-c2ccc(Br)cc2)c1C	103%	106%	98.1%	97.9%	98.6%	95.8%	99.6%	98.1%	86.2%	99.2%
Clc1ccc2c(N/N=C/c3c[nH]c4ccccc34)ccnc2c1	-82.7% (active)	-72.3% (active)	-96.2% (active)	-92.4% (active)	-84.1% (active)	-81% (active)	-98.4% (active)	-61.7% (active)	-92.9% (active)	-92.7% (active)
N#C/C(=C\c1cccc2c1OCO2)C(=O)Nc1sc2c(c1C#N)CCCC2	102%	124%	102%	95.4%	96.9%	109%	101%	90.8%	104%	102%
COc1ccc2[nH]cc(-c3nc(N)nnc3-c3cn(C)c4ccc(Br)cc34)c2c1	22%	2.43% (active)	-4.14% (active)	30.5%	20.2%	24.5%	15%	15.9%	35.4%	51.3%
O=C(COc1ccc(/C=C2\C(=O)Nc3ccc(F)cc32)cc1)Nc1ccccc1	99.1%	107%	94.7%	93.3%	94.4%	94.9%	100%	88.1%	79.6%	106%
O=C(CCl)Nc1ccc(NC(=O)c2cc(Cl)ccc2O)c(Cl)c1	25.9%	64.6%	77.1%	80%	42.8%	87.1%	57.8%	56.4%	-88.1% (active)	88.5%
C#CCN(C)CCCOc1ccc(NC(=O)CCCCCCC(=O)NO)cc1Cl	64.9%	10.5%	26.3%	30.3%	8.98% (active)	26.5%	-4.82% (active)	-28.9% (active)	-61.4% (active)	27.1%
Cc1ccc2c(n1)C(=O)C(Cl)=C(Nc1cc(C(F)(F)F)cc(C(F)(F)F)c1)C2=O	6.82% (active)	102%	98.3%	90.6%	85.2%	80.5%	77%	79.9%	66.2%	88.7%
O=C(Nc1cc(C(F)(F)F)cc(C(F)(F)F)c1)Nc1ccc2oc(=O)ccc2c1	10.5%	10.5%	15.1%	13.6%	14.6%	3.96% (active)	-90.6% (active)	14%	-43.1% (active)	34.8%

Reference: PubChem BioAssay (NCI)
